Test results published in PubChem BioAssay.
For some assays here: Measured potencies and affinities stand elsewhere. The list shows a part of the results. Active and inactive are the calls of the source.

Legend:
[1] = molecular target: Inward rectifier potassium channel 2 (Mus musculus) (UniProt P35561); assay: mouse Kir2.1 channel blockers, retest, confirmation, cell-based, FluxOR thallium flux, duplicate (AID 2032); settings: Kir2.1-expressing cells, FluxOR thallium flux fluorescence, at 10 µM; stronger effect = lower value
Sequence of Inward rectifier potassium channel 2 (Mus musculus) (P35561 whole entry, looked up): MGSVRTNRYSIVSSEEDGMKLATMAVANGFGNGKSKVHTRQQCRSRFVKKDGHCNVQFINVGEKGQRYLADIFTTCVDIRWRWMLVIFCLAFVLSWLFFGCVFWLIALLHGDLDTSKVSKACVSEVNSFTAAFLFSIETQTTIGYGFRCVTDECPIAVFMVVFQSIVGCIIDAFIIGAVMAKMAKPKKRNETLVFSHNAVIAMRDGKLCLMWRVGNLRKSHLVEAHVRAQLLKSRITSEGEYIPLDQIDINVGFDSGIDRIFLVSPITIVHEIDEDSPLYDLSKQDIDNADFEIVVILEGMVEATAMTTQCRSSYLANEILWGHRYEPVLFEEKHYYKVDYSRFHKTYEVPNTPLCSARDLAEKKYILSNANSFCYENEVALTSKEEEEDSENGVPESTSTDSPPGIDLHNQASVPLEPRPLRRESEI

[2] = nonspecific thallium flux effects in parental HEK293 cells, confirmation, counter-screen for Kir2.1 inhibitor project, cell-based, FluxOR thallium flux, duplicate, single concentration (AID 2105;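 active = dye signal at least 3 control SD above or below untreated wells in both duplicates, raw fluorescence within 3, either direction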;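 for FluxOR signal as % of negative control (100 = no effect): percent is based on the flux ratio of peak minus minimum fluorescence over baseline F0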); settings: FluxOR thallium flux fluorescence, at 10 µM; 0% = unstimulated blank wells
[3] = molecular target: Potassium voltage-gated channel subfamily KQT member 1 (Homo sapiens) (UniProt P51787); assay: KCNQ1 potassium channel inhibitors, confirmation, cell-based, Tl flux, duplicate (AID 588353;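 active = primary screen active, with duplicate mean exceeding buffer control mean plus 3 SD of buffer wells, cut at about 28% in these data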;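 note: 0% = buffer control ratio and 100% = XE991 inhibitor control ratio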); settings: KCNQ1 cell line, FluxOR thallium flux fluorescence; at 10 µM; stronger effect = higher value
Sequence of Potassium voltage-gated channel subfamily KQT member 1 (Homo sapiens) (P51787 whole entry, looked up): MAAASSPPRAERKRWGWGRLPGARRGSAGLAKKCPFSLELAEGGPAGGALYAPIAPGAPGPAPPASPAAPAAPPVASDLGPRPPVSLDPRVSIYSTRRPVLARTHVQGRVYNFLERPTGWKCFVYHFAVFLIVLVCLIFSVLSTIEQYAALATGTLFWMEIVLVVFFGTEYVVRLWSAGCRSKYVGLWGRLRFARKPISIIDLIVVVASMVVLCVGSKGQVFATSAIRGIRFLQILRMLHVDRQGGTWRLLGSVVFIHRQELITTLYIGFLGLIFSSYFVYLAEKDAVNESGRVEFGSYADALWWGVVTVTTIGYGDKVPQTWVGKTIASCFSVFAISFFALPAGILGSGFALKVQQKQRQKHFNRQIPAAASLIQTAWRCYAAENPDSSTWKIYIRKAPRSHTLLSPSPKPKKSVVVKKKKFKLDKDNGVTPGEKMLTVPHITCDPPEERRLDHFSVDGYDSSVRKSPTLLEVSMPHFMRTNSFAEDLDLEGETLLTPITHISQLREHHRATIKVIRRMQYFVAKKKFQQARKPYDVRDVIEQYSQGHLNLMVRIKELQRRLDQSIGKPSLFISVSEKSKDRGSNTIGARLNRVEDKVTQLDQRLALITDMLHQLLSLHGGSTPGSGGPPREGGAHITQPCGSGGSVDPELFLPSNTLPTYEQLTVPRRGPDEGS

[4] = thallium flux effects in parental CHO cells, counter-screen for KCNQ1 inhibitor project, cell-based, Tl flux (AID 588366;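 active = mean of duplicate thallium-flux fluorescence ratios in parental host cells more than 5 SD below the buffer control mean, cut at about 0.38 in these data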;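 note: ratio is peak minus minimum fluorescence divided by baseline fluorescence; actives read low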); settings: parental CHO-K1, FluxOR thallium flux fluorescence ratio; at 10 µM; stronger effect = lower value; zero means no signal rise above baseline
[5] = molecular target: Potassium voltage-gated channel subfamily KQT member 2 (Rattus norvegicus) (UniProt O88943); assay: KCNQ2 channel inhibition, selectivity assay for KCNQ1 inhibitor project, cell-based (AID 651746;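 active = mean percent inhibition of the KCNQ2 thallium signal more than 5 SD above the buffer-only control wells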;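 for inhibition: 0% = buffer control wells and 100% = XE-991 inhibitor control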); settings: KCNQ2 cells, FluxOR thallium flux fluorescence, at 10 µM; stronger effect = higher value
[6] = nonspecific thallium flux increase in parental CHO-K1, confirmation, counter-screen for KCNQ2 potentiator project, cell-based, FluxOR thallium flux, duplicate (AID 2282;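 active = signal rise of at least 3 SD above the untreated control mean, in both duplicate wells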;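 note: counter screen of KCNQ2 potentiator hits so any rise reflects channel-independent effects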); settings: parental CHO-K1 cells, FluxOR thallium flux fluorescence; at 10 µM; stronger effect = higher value; zero = vehicle mean+3SD, 100% = vehicle-minus-blank window
[7] = molecular target: Potassium voltage-gated channel subfamily KQT member 1 (Homo sapiens) (UniProt P51787); assay: human KCNQ1 channel potentiation off-target, confirmation, selectivity assay for KCNQ2 potentiator project, cell-based, CHO, FluxOR thallium flux (AID 2283;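 active = fluorescence ratio rise of at least 3 SD of vehicle wells above their mean, in both replicate wells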;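 note: 0% = vehicle mean plus 3 SD and 100% = vehicle minus unstimulated blank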); settings: CHO KCNQ1 stable, FluxOR thallium flux fluorescence; at 10 µM; stronger effect = higher value; beyond 3SD, as % of vehicle-control signal
[8] = molecular target: Potassium voltage-gated channel subfamily KQT member 2 (Rattus norvegicus) (UniProt O88943); assay: rat KCNQ2 channel potentiators, confirmation, cell-based, CHO, FluxOR thallium flux, duplicate (AID 2287;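 active = fluorescence ratio rising 3 SD or more over the vehicle control mean in both replicates, plus primary screen hit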;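 note: peak minus minimum thallium fluorescence divided by baseline after K/Tl stimulus; 0% = vehicle mean plus 3 SD and 100% = vehicle minus unstimulated blank difference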); settings: CHO-KCNQ2 cells, FluxOR thallium flux fluorescence; at 10 µM; stronger effect = higher value
[9] = molecular target: Inward rectifier potassium channel 2 (Mus musculus) (UniProt P35561); assay: PubChem AID 2345; settings: HEK293 Kir2.1, FluxOR thallium flux fluorescence; at 10 µM; stronger effect = higher value;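 note: 0% = vehicle mean plus 3 SD and 100% = vehicle minus no-stimulus blank window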
[10] = molecular target: Potassium voltage-gated channel subfamily KQT member 2 (Rattus norvegicus) (UniProt O88943); assay: potentiators of retigabine-insensitive KCNQ2 W236L, mechanism study for KCNQ2 potentiator project, cell-based, rat KCNQ2 W236L, CHO, automated patch clamp (AID 2558;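 active = current increase at least 3 SD of the untreated controls above them in both duplicate recordings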); settings: at 25 µM; outcome: automated patch clamp current
[11] = molecular target: Short transient receptor potential channel 4 (Mus musculus) (UniProt Q9QUQ5); assay: mouse TRPC4 membrane potential modulation by TRPC6 hits, confirmation, selectivity assay for TRPC6 inhibitor project, cell-based, second specificity screen, HEK293 TRPC4/mu-opioid (AID 2776;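 active = compounds whose fluorescence signal differed from control wells by over 3 SD, either direction, in both duplicate plates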); settings: HEK293 TRPC4/MOR, membrane potential dye fluorescence, at 10 µM, channel activated by saturating DAMGO dose; stronger effect = higher value
Sequence of Short transient receptor potential channel 4 (Mus musculus) (Q9QUQ5 whole entry, looked up): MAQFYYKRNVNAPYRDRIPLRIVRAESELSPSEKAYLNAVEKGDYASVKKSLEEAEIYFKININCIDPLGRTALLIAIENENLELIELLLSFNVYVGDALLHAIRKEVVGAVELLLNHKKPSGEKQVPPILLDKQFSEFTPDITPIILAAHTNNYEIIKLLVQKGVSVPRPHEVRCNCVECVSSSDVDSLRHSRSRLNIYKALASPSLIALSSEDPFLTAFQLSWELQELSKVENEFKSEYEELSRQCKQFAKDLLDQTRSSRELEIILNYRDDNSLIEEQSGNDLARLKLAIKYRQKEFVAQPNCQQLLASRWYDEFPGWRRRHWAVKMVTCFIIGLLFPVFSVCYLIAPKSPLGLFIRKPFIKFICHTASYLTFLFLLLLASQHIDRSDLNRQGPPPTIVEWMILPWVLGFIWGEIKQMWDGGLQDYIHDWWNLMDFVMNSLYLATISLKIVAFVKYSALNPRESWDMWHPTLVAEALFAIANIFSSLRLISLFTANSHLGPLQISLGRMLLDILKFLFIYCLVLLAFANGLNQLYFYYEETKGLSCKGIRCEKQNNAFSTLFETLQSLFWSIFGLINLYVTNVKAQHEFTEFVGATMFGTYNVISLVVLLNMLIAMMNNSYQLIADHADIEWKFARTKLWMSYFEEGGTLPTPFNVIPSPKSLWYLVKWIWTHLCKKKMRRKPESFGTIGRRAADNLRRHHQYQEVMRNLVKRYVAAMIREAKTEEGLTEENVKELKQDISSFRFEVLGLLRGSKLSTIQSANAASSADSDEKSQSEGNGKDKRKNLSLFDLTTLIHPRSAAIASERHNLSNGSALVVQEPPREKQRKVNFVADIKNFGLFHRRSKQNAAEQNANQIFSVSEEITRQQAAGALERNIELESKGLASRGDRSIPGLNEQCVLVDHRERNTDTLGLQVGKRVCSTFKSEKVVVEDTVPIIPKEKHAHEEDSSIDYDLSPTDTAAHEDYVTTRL

[12] = system: transient receptor potential cation channel C4 (TRPC4), mouse; assay: mouse TRPC4 modulation by TRPC6 hits, confirmation, selectivity assay for TRPC6 inhibitor project, cell-based, HEK293 TRPC4/mu-opioid, membrane potential dye (AID 2777;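 active = rise or fall in signal beyond 3 SD of buffer-only wells in both replicate plates, either sign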;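 note: integrated kinetic ratio of fluorescence range over baseline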); settings: membrane potential fluorescence, at 10 µM
[13] = nonspecific membrane potential effects, parental HEK293, confirmation, counter-screen for TRPC6 inhibitor project, cell-based, second counter screen (AID 2779;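 active = membrane potential signal moving either way by over 3 SD of the maximum-effect control, in both duplicate plates, meaning non-specific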); settings: parental HEK293 membrane potential dye fluorescence; at 10 µM; maximal acetylcholine challenge after compound addition
[14] = membrane potential modulation in parental HEK293, confirmation, counter-screen for TRPC6 inhibitor project, cell-based (AID 2780;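 active = membrane potential signal shifting up or down by more than 3 SD of buffer-only wells, on both duplicate plates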); settings: parental HEK293 membrane potential dye fluorescence; at 10 µM
[15] = molecular target: Short transient receptor potential channel 6 (Mus musculus) (UniProt Q61143); assay: mouse TRPC6 channel inhibitors, confirmation, HEK293 cells, membrane potential dye, duplicate (AID 488960;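 active = fluorescence ratio falls more than 5 SD below the full-stimulation control mean, in both duplicate runs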); settings: ACh-evoked depolarization, at 10 µM; stronger effect = higher value
Sequence of Short transient receptor potential channel 6 (Mus musculus) (Q61143 whole entry, looked up): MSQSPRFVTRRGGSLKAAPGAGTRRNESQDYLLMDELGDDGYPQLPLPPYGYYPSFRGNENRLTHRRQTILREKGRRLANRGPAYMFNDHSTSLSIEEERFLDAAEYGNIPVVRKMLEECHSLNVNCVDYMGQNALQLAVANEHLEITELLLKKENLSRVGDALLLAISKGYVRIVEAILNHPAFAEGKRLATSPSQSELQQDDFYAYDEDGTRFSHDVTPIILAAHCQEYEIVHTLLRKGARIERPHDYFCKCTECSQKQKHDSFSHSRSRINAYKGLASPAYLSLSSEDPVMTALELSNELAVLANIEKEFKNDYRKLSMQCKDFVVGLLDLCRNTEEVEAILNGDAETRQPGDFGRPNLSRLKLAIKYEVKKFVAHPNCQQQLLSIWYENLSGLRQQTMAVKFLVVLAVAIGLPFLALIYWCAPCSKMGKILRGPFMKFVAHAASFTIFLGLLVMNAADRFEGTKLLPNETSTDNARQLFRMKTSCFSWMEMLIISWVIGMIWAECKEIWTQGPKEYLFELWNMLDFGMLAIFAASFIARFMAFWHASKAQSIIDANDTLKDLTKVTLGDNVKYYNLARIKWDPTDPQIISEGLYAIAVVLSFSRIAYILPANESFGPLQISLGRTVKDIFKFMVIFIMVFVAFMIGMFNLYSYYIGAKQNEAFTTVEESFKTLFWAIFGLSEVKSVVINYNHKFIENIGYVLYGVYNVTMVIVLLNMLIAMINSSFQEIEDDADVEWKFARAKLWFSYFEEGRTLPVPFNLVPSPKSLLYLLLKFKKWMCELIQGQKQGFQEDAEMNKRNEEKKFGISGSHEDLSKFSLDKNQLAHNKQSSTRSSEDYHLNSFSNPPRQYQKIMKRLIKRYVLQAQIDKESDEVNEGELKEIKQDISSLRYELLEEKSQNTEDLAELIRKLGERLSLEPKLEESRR

[16] = molecular target: Short transient receptor potential channel 6 (Mus musculus) (UniProt Q61143); assay: mouse TRPC6 channel activators, confirmation, HEK293 cells, membrane potential dye, duplicate (AID 488961;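 active = ratio signal rise beyond 5 SD above unstimulated control wells' mean, seen in both duplicate runs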); settings: HEK293-TRPC6 membrane potential dye fluorescence, FDSS, at 10 µM; stronger effect = higher value
[17] = molecular target: Potassium voltage-gated channel subfamily KQT member 1 (Homo sapiens) (UniProt P51787); assay: KCNQ1 channel inhibitors, confirmation, orthogonal assay, cell-based, automated electrophysiology (AID 624120;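 active = KCNQ1 current drop exceeding 3 SD of negative control wells, seen in both duplicate runs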); settings: KCNQ1-CHO cells, automated patch clamp current; at 10 µM
[18] = molecular target: T1, Potassium voltage-gated channel subfamily E member 1 (Homo sapiens) + Potassium voltage-gated channel subfamily KQT member 1 (Homo sapiens) (UniProt P15382+P51787); assay: KCNQ1/KCNE1 channel inhibition, selectivity assay for KCNQ1 inhibitor project, CHO-K1 cells, thallium flux, FluxOR (AID 652147;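 active = mean percent inhibition of duplicate wells above the buffer-only control mean plus 3 SD of those controls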); settings: FluxOR thallium flux fluorescence, at 10 µM
T1 sequence (P51787 whole entry, looked up): as the sequence (P51787 whole entry, looked up) above

[19] = thallium flux activation in parental CHO cells, counter-screen for KCNQ1 potentiator project (AID 493006;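 active = duplicate-averaged activation above buffer control mean plus 5 SD of those controls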); settings: parental CHO-K1 cells, FluxOR thallium flux, at 10 µM; stronger effect = higher value
[20] = molecular target: Potassium voltage-gated channel subfamily KQT member 1 (Homo sapiens) (UniProt P51787); assay: KCNQ1 potassium channel potentiators, confirmation, FluxOR thallium flux, CHO cells, duplicates (AID 493007;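 active = potentiation averaged over duplicate wells exceeding buffer-only control mean by more than 3 SD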;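 note: 0% = buffer-only wells and 100% = R-L3 activator control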); settings: KCNQ1 cell line, FluxOR thallium flux fluorescence, at 10 µM; stronger effect = higher value, % of reference activator effect, buffer zero
[21] = molecular target: Potassium voltage-gated channel subfamily KQT member 2 (Rattus norvegicus) (UniProt O88943); assay: rat KCNQ2 channel potentiation, selectivity assay for KCNQ1 potentiator project, KCNQ2-CHO-K1 cells (AID 493009;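 active = mean duplicate potentiation above the buffer control mean plus 5 SD of buffer wells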;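 note: assay conditions were tuned for KCNQ1 rather than KCNQ2 modulators; signal is max minus min fluorescence divided by baseline after thallium stimulus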); settings: FluxOR thallium flux fluorescence, at 10 µM; stronger effect = higher value, scaled: buffer 0, activator control 100
[22] = molecular target: Potassium voltage-gated channel subfamily KQT member 1 (Homo sapiens) (UniProt P51787); assay: KCNQ1 channel current potentiators, confirmation, orthogonal assay for KCNQ1 potentiator project, IonWorks patch clamp, KCNQ1-CHO cells (AID 493184;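 active = current rise at least 3 SD above the untreated control mean in each of two repeat wells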); settings: automated patch clamp current, at 10 µM; stronger effect = higher value
[23] = molecular target: T1, Potassium voltage-gated channel subfamily E member 1 (Homo sapiens) + Potassium voltage-gated channel subfamily KQT member 1 (Homo sapiens); assay: KCNQ1/KCNE1 complex potentiators, confirmation, selectivity assay for KCNQ1 potentiator project, thallium flux, CHO-K1 KCNQ1/E1 cells (AID 493186;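 active = mean duplicate activation above the buffer control mean plus 5 SD of those controls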); settings: FluxOR thallium flux, at 10 µM
[24] = system: TRPC4 beta (transient receptor potential cation channel C4), mouse; assay: activators of mouse TRPC4 channel, confirmation, cell-based, Fluo4 calcium, HEK293 TRPC4beta/mu-opioid, duplicates, 10 µM (AID 2426;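 active = fluorescence ratio normalized to control raised more than 50% in primary screen plus both repeat runs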); settings: Fluo4 calcium fluorescence, at 10 µM; stronger effect = higher value
[25] = system: transient receptor potential cation channel C4 beta (TRPC4), mouse; assay: activators of mouse TRPC4 channel, confirmation, cell-based, second round, Fluo4, HEK293 TRPC4beta/mu-opioid, 1 µM (AID 2461;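 active = primary screen active and over 50% activation in each of two duplicate runs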); settings: Fluo4 calcium fluorescence, at 1 µM; stronger effect = higher value
[26] = system: TRPC4 (transient receptor potential cation channel C4 beta), mouse; assay: positive allosteric modulators of mouse TRPC4, confirmation, cell-based, second round, Fluo-4, HEK293 TRPC4beta/mu-opioid, 1 µM (AID 2554;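 active = primary screen hit whose fluorescence ratio, in both repeats, exceeds the weak agonist control mean by 3 SD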); settings: DAMGO EC20, Fluo-4 calcium flux, at 1 µM; stronger effect = higher value
[27] = system: TRPC4 beta (transient receptor potential cation channel C4), mouse; assay: positive allosteric modulators of mouse TRPC4, confirmation, cell-based, Fluo-4, HEK293 TRPC4beta/mu-opioid (AID 2555;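 active = primary screen hit whose calcium fluorescence ratio, in both repeats, exceeds the weak agonist control mean by 3 SD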); settings: DAMGO EC20, Fluo-4 calcium flux, at 10 µM; stronger effect = higher value
[28] = molecular target: Short transient receptor potential channel 4 (Mus musculus) (UniProt Q9QUQ5); assay: inhibitors of mouse TRPC4 channel, confirmation, cell-based, Fluo4, HEK293 TRPC4beta/mu-opioid (AID 2636;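 active = calcium signal cut by more than 3 SD below the full-agonist control yet still positive, in both repeats and the earlier primary screen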); settings: DAMGO, Fluo4 calcium flux, at 10 µM; stronger effect = higher value
[29] = molecular target: Short transient receptor potential channel 4 (Mus musculus) (UniProt Q9QUQ5); assay: inhibitors of mouse TRPC4 channel, confirmation, cell-based, second round, Fluo4, HEK293 TRPC4beta/mu-opioid, 1 µM (AID 2637;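 active = calcium signal ratio cut to more than 3 SD under the fully stimulated control mean yet still positive, in both repeats and the primary screen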); settings: Fluo4 calcium flux, DAMGO, at 1 µM; stronger effect = higher value
[30] = molecular target: Short transient receptor potential channel 4 (Mus musculus) (UniProt Q9QUQ5); assay: mouse TRPC4 channel activators, dose response, cell-based, HEK293 TRPC4/mu-opioid, Fluo-4 calcium (AID 434937;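 active = primary screen activator hit with a dose response curve and TRPC4 channel activation at any tested dose; inactive = no activation, no dose response, or not a primary hit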)
[31] = molecular target: Short transient receptor potential channel 4 (Mus musculus) (UniProt Q9QUQ5); assay: TRPC4 positive allosteric modulators, dose response, cell-based, HEK293 TRPC4/mu-opioid, Fluo-4 calcium, EC20 DAMGO (AID 434941;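 active = earlier screen potentiator hit that boosts the TRPC4 ion channel at some dose, with a dose response; inactive = no potentiation, no dose response, or not a prior hit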;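 note: calcium entry triggered by an EC20 dose of DAMGO at the co-expressed mu-opioid receptor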)
[32] = molecular target: Short transient receptor potential channel 4 (Mus musculus) (UniProt Q9QUQ5); assay: mouse TRPC4 channel inhibitors, dose response, cell-based, HEK293 TRPC4/mu-opioid, Fluo-4 calcium (AID 434942;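 active = primary screen inhibitor hit that blocks the TRPC4 channel at some tested dose, yielding a dose curve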)
[33] = molecular target: Short transient receptor potential channel 6 (Mus musculus) (UniProt Q61143); assay: inhibition of mouse TRPC6 channel, confirmation, selectivity assay for TRPC4 inhibitor project, cell-based, HEK293, membrane potential dye, duplicate (AID 434948;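 active = active in primary screen and both duplicates, each dropping signal beyond three positive-control SD with fluorescence still positive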); settings: HEK293 TRPC6, membrane potential dye fluorescence, at 10 µM, stimulated with maximal-effect acetylcholine; stronger effect = higher value
[34] = molecular target: Short transient receptor potential channel 6 (Mus musculus) (UniProt Q61143); assay: activation of mouse TRPC6 channel, confirmation, selectivity assay for TRPC4 activator project, cell-based, HEK293, membrane potential dye, duplicate (AID 434950;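 active = membrane potential signal rise above negative control mean plus 3 SD in both duplicates, also active in the earlier TRPC4 screen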); settings: HEK293 TRPC6, membrane potential fluorescence, at 10 µM; stronger effect = higher value
[35] = molecular target: Short transient receptor potential channel 6 (Mus musculus) (UniProt Q61143); assay: TRPC6 potentiation by TRPC4 potentiator hits, confirmation, selectivity assay for TRPC4 potentiator project, HEK293 cells, membrane potential dye, duplicate (AID 434952;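 active = compound raising the membrane signal above positive-control mean plus 3 SD in both repeats, and a primary screen hit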); settings: HEK293 TRPC6, membrane potential dye fluorescence, at 10 µM, maximal acetylcholine added after compound; stronger effect = higher value
[36] = molecular target: Short transient receptor potential channel 4 (Mus musculus) (UniProt Q9QUQ5); assay: calcium flux activators in TRPC4/5HT1a cells, counter-screen for TRPC4 activator project, cell-based, second counter screen, HEK293 TRPC4/5HT1a, Fluo-4 (AID 434977;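 active = calcium signal rise above buffer-control mean plus 5 SD in both duplicates, and also a hit in the primary screen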); settings: Fluo-4 calcium flux, at 10 µM; stronger effect = higher value
[37] = calcium flux inhibitors in TRPC4/5HT1a cells, confirmation, counter-screen for TRPC4 inhibitor project, cell-based, second counter screen, HEK293 TRPC4/5HT1a, Fluo-4 (AID 434978;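 active = primary screen active whose calcium signal fell more than 3 SD beyond the full-serotonin control mean in both duplicate plates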;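 note: serotonin given first at submaximal then at maximal dose after compound preincubation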); settings: Fluo-4 calcium flux, at 10 µM, serotonin added to trigger calcium flux; stronger effect = higher value
[38] = system: TRPC4 (mouse), co-expressed with 5HT1a in HEK293; assay: calcium flux potentiators in TRPC4/5HT1a cells, confirmation, counter-screen for TRPC4 potentiator project, cell-based, second counter screen, HEK293 TRPC4/5HT1a, Fluo-4 (AID 434979;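 active = signal rise over 3 SD above mean of control wells given weak agonist, in both repeats and first screen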); settings: Fluo-4 calcium flux, at 10 µM, serotonin added at its EC20 dose; stronger effect = higher value
[39] = calcium flux activation in mu-opioid HEK293 cells, confirmation, counter-screen for TRPC4 activator project, cell-based, HEK293 mu-opioid receptor line (AID 449723;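 active = hit in primary screen, with calcium signal over 5 SD above buffer well mean in both duplicates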;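 note: counter screen cells carry the mu-opioid receptor alone and lack TRPC4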); settings: Fluo-4 calcium fluorescence, at 10 µM; stronger effect = higher value
[40] = calcium flux enhancement in mu-opioid HEK293 cells, confirmation, counter-screen for TRPC4 allosteric potentiator project, cell-based, HEK293 mu-opioid receptor line (AID 449724;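 active = calcium signal rise more than 3 SD above the low-dose agonist control mean, in both duplicate plates and the primary screen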); settings: Fluo-4 calcium flux, at 10 µM, compound added before EC20 DAMGO stimulus; stronger effect = higher value

CC(=O)N(C1=C(Cl)C(=O)c2ccccc2C1=O)c1ccc(C(=O)O)cc1
active: inhibition [3] 158% | fluorescence ratio (Tl flux) [4] 0.205 | inhibition [5] 124%
inactive: outcome [1] | outcome [2]

N#Cc1c(-c2ccccc2)nc(SCc2cccc(C(F)(F)F)c2)[nH]c1=O
inactive: outcome [1] | activity increase over 3SD of controls [6] -8.3% | activation over 3SD threshold [7] -15% | activity over 3SD threshold [9] -39.2% | outcome [10]
active: FluxOR signal as % of negative control (100 = no effect) [2] 58% | potentiation, less the hit threshold [8] 6%

N=c1c2c(-c3ccccc3)c(-c3ccccc3)n(Cc3ccccc3)c2ncn1CCCO
inactive: outcome [2] | outcome [11] | outcome [12] | outcome [13] | outcome [14] | outcome [15] | outcome [16]
active: Tl flux remaining, % of negative control (stronger effect = lower value) [1] 37%

FC(F)(F)c1cccc(NC(=S)Nc2cccc(Cl)c2)c1
active: inhibition [3] 112%
inactive: outcome [1] | outcome [2] | activity increase over 3SD of controls [6] -22.1% | activation over 3SD threshold [7] -10.3% | potentiation, less the hit threshold [8] -4.8% | activity over 3SD threshold [9] -40.2% | outcome [10] | fluorescence ratio (Tl flux) [4] 0.527 | outcome [17] | outcome [5] | outcome [18]

Cc1[nH][nH]c(=O)c1C(c1ccc(-c2ccc(Cl)cc2)o1)c1c(C)[nH][nH]c1=O
inactive: outcome [1] | outcome [2] | outcome [19] | outcome [21] | outcome [22] | outcome [23]
active: potentiation [20] 27.5%

O=C(NCc1ccc2c(c1)OCO2)C12CC3CC(CC(C3)C1)C2
inactive: outcome [1] | outcome [2] | activity increase over 3SD of controls [6] -12% | activation over 3SD threshold [7] -10.2% | activity over 3SD threshold [9] -47% | outcome [10]
active: potentiation, less the hit threshold [8] 73.5%

NC(=S)N/N=C1/CCSc2ccc3ccccc3c21
inactive: outcome [24] | outcome [25] | outcome [26] | outcome [28] | outcome [29] | outcome [30] | outcome [31] | outcome [32] | outcome [33] | outcome [34] | outcome [35] | outcome [36] | outcome [37] | outcome [39] | outcome [40]
active: potentiation [27] 25% | potentiation [38] 18.7%

c1ccc(CN2CCN(c3nc4ccccc4s3)CC2)cc1
inactive: outcome [24] | outcome [25] | outcome [26] | outcome [28] | outcome [29] | outcome [30] | outcome [31] | outcome [32] | outcome [33] | outcome [34] | outcome [35] | outcome [36] | outcome [37] | outcome [39] | outcome [40]
active: potentiation [27] 9% | potentiation [38] 14.8%
